# MbtI inh = blocks the Mycobacterium tuberculosis siderophore enzyme MbtI; P9WFX0; inhibition, % (concentration not given with the values); purified MbtI enzyme, fluorescence intensity read-out; 100,000 compounds, 0.89% hits; in the data active means inhibition mostly above about 56%, no sharp cut-off; inactive means mostly below about 77%
# MenB inh = blocks the Mycobacterium tuberculosis MenB enzyme; P9WNP5; MenB enzyme assay, absorbance read-out; inhibition, % (test concentration not listed); 100,000 compounds, 0.43% hits; in the data active means inhibition above about 21%, passing the limit was not always enough
# Polio RdRp inh = poliovirus RNA polymerase inhibition; P03300; poliovirus polymerase elongation, fluorescence polarization; active compounds read low; % elongation, % (compound at 16.7 µg/mL); 150,000 compounds, 0.66% hits; AID 588519; in the data active means % elongation below about 90%
# Target sequence (P03300 1749-2209 limits assumed): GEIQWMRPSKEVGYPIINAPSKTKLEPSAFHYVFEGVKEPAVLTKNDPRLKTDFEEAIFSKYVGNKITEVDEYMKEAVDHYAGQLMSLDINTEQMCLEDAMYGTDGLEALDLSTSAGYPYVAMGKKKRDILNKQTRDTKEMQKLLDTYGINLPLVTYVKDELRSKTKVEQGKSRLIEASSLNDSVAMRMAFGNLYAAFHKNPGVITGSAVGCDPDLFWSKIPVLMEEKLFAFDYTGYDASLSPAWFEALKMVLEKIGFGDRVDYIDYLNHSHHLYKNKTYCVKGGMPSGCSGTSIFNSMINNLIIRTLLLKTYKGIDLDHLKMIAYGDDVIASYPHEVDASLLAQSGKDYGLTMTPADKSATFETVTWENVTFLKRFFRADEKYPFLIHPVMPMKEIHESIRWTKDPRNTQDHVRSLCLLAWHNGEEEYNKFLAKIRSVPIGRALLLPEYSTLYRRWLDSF
# * marks the source's active call; other numbers are inactive results; x = not tested or not shown. This is a sample that favours compounds with a hit; in the whole collection about 1.5% have one here.
SMILES,MbtI inh,MenB inh,Polio RdRp inh
CCn1ncc(Cl)c(Cl)c1=O,x,-13,77*
O=c1cc(O)sc2ccccc12,31,-202,101
N#CC1=C(N)N(N2CCOCC2)C2=C(C(=O)CC(c3ccccc3)C2)C1c1ccccc1Cl (stereo not given),-1,-34,102
On1ccccc1=S,92*,12,97
O=C(CCSc1nnc(-c2ccco2)o1)N1CCOCC1,10,19,101
COC(=O)c1cc(NC(=O)c2cccc3c2C(=O)N(Cc2cccnc2)C3)cc(C(=O)OC)c1,0,-4,102
Cc1ccc(C2=NN=C(NC(=O)CSc3nnc(C)s3)SC2)cc1,84*,8,99
Cc1ccc(-c2nc3sc4c(n3n2)CC(C)(C)CC4=O)cc1,x,0,103
N#CCOC(=O)c1cc(=O)c2ccccc2o1,-13,2,74*
O=C(OCc1cc(=O)oc2cc(O)ccc12)C1CCN(S(=O)(=O)c2ccccc2)CC1,-37,-10,104
Cc1ccc(S(=O)(=O)Nc2ccccc2N=Cc2ccc[nH]2)cc1,13,x,102
CCN(CC)Cn1c(=S)oc2ccccc21,11,-25,102
CCC(=O)Nc1ccc(C(=O)O)cc1NC(=O)CC,4,-14,102
O=C(Cc1cnn(-c2ccccc2)c1)c1ccc(O)c(O)c1O,82*,-7,100
CCc1ccc(NC(=O)NC2CCN(C(C)C)CC2)cc1,-9,9,101
c1cc(N2CCOCC2)ccc1Nc1nc2nonc2nc1Nc1ccc(N2CCOCC2)cc1,-5,-14,103
N#C/C(=C\C=C\c1ccco1)C(N)=S,68,-58,84*
O=C(Nc1ccc(S(=O)(=O)N2CCOCC2)cc1)c1cnccn1,9,-37,102
O=C(CSc1ccccc1)N1CCN(C(=O)C2CCCO2)CC1 (stereo not given),-20,-10,100
O=C(Cc1csc(-c2cccs2)n1)N1CCN(S(=O)(=O)c2ccccc2C(F)(F)F)CC1,-47,-37,107
Cc1ccc(C2=NS(=O)(=O)N(C)C(C(=O)Nc3sc4c(c3C(N)=O)CCCC4)=C2)cc1,58*,-67,94
CN1CCC2(CC1)N=C(c1ccccc1)C(=S)N2,15,-23,101
CC(=O)N1c2ccccc2C(=O)C1Cc1ccccc1 (stereo not given),-8,x,x
CCSc1nnc(-c2cccc(S(=O)(=O)N(C)C)c2)n1-c1cccc(C)c1,13,-16,104
CCN(CC)CCNc1ncnc2sc3c(c12)CCCC3,2,10,103
SMILES,MbtI inh,MenB inh,Polio RdRp inh
COc1ccccc1C(O)(C(=O)NNc1cccc(Br)n1)c1ccccc1OC,-14,-13,104
O=c1c2c(nc3cc(-c4ccco4)[nH]n13)CCCC2,89,33*,104
O=C(O)c1cccc(Nc2nc(-c3ccccn3)cs2)c1,6,-3,102
CC(C)(C)n1nc(-c2ccc3c(c2)OCCO3)c2ccccc2c1=O,0,-30,103
O=C(O)c1ccc2nc(-c3cc4cccc(O)c4oc3=O)[nH]c2c1,x,x,79*
Cc1ccc(CNC2=CC(=O)CC(C)(C)C2)cc1,11,-5,102
CCN(CC)c1ccc(/C=c2\sc3ncnn3c2=O)cc1,-10,-4,119
CCOc1ccccc1NC(=O)C1CCCN(S(=O)(=O)c2c(C)[nH]c(=O)[nH]c2=O)C1 (stereo not given),x,x,102
Nc1nnc(SCC(O)Cn2c3c(c4ccccc42)CCCC3)s1 (stereo not given),x,25*,103
CC1CCCCC1Nc1nc2ccccc2n2nnnc12 (stereo not given),5,-23,89
COc1ccccc1CNC(=O)CSc1nc2c(cnn2-c2cccc(C)c2)c(=O)[nH]1,-6,-6,104
COC(=O)c1cc(=O)n(C2CCCCC2)c(=NC2CCCCC2)s1,7,7,103
Cc1nc2ccc(NC(=O)c3ccc4ncsc4c3)cc2s1,6,-19,102
COc1cccc(CNC(C)C(=O)Nc2ccc(S(N)(=O)=O)cc2)c1 (stereo not given),-4,9,105
Cc1ccc(C(=O)CC(NCCc2c[nH]c3ccccc23)C(=O)O)cc1 (stereo not given),x,47*,103
CCSC1=N/C(=C\c2cccc(OC)c2)C(=O)S1,-6,-16,101
O=C(NC1CCCCCC1)C1Cc2cc(Cl)ccc2O1 (stereo not given),-4,-5,110
CCC(N)C(=O)c1ccc(Cl)cc1 (stereo not given),3,32*,101
Nc1nc(SC#CC(F)(F)F)ns1,51,-19,85*
CC(C)CN(C(=O)c1ccncc1)c1nc2ccccc2s1,71*,-7,87*
CC(C)=NNc1nc(Cl)c(C#N)c(Cl)c1Cl,61*,-3,101
O=C(CSc1nnc(Cc2ccccc2)o1)c1ccccc1,-6,7,102
C#CC(=O)OCC(=O)Nc1ccc(C)c(C)c1,66*,-25,89*
CCOC(=O)c1c(NC(=O)c2cc(-c3ccc(Cl)cc3)on2)sc(C)c1C,x,x,106
COc1ccccc1/C=C/C(=O)N1CCC(C(N)=O)CC1,12,-27,104
SMILES,MbtI inh,MenB inh,Polio RdRp inh
N#Cc1cc(C(=O)c2ccccc2O)cn2c(=O)c3ccccc3nc12,18,-27,44
CSc1nnc(NC(=O)c2cccc3ccccc23)s1,7,-4,103
O=C(CCCN1C(=O)S/C(=C/c2ccccc2)C1=S)N1CCOCC1,x,-20,101
COc1ccc2c(c1)cc1n2CCN2CCN=C12,-2,-3,100
CNc1sc(C(=O)c2cccs2)c(N)c1-c1nc2ccccc2s1,97*,-43,110
C[C@@H](C(=O)NCc1ccccc1Cl)N1C(=O)C2CC=CCC2C1=O (stereo not given in full),-2,-6,102
Cc1nc(C(=O)Oc2ccc(Cl)cc2)sc1C(=O)Oc1ccc(Cl)cc1,55,-7,42*
Cc1ccc(NC(=O)CSc2nc(=O)n(Cc3ccco3)c3c2CCC3)cc1F,x,x,76*
O=c1c(=Nc2ccccc2O)c(=O)c2ccccc12,x,-8,95
CCOC(=O)c1ccc(NC(=O)c2ccc(-c3ccc(F)cc3)o2)cc1,40,-30,102
Cc1ccc(-c2ccc(CCC(=O)O)n2-c2ccccc2C(F)(F)F)cc1,x,-1,106
O=C(Cc1cn2ccsc2n1)N/N=C1\CC(c2ccccc2)Oc2ccccc21 (stereo not given),8,-63,107
Cc1ccc(C)c(N2CCN(S(=O)(=O)c3c(C(=O)N4CCC(C)CC4)c(C)n(C)c3C)CC2)c1,x,x,112
COC(=O)c1cc(S(=O)(=O)N(C)c2cccc(C)c2)cn1C,-14,-11,104
CCCc1nc2sc3c(c2c(=O)n1N)CCCC3,5,33*,100
CCOC=C1C(=O)c2ccccc2C1=O,4,-43,91
O=C(Oc1ccc(C(=S)N2CCCCC2)cc1)c1ccccc1,45,-56,99
O=c1[nH]nc2c3c(cccc13)-c1ccccc1-2,1,58*,99
COc1cc(N2CN=c3s/c(=C\C=C\c4ccccc4)c(=O)n3C2)cc(OC)c1OC,0,-12,103
CNC(=O)C1CCCN(c2nnc(-n3c(C)ccc3C)s2)C1 (stereo not given),4,-26,104
O=C1CCCCCN1Cc1n[nH]c(=S)o1,74*,-28,82*
COc1cc(OC)c(OC)cc1CN1CCN(c2cccc(C)c2C)CC1,-1,4,96
CCc1ccc(CNCc2cccs2)cc1,-13,-51,105
CC(C)(C)Nc1nc2c(s1)CCCC2,78*,9,101
Nc1ccccc1NS(=O)(=O)c1cccs1,13,-13,98
O=C(c1ccc(Cl)cc1)N1CCc2sccc2C1c1ccc(Cl)cc1 (stereo not given),2,4,101

# Source: PubChem
